Rows were chosen to be rich in hits. Some 2.3% of all compounds tested hit in one or more screens of this group.
Tau FP inhib = blocks human tau fibril formation measured by polarization. P10636. Potency, µM (titrated, usually from 57.7 µM), for the others: at the top dose activity, negative = inhibition, most hits filed as inhibitors. K18 P301L tau heparin fibrillization, Alexa594 FP, 6 h. actives 0.39% (n = 280,000); further: potency means the concentration at half of the fitted maximal effect; nearly all actives have a fitted effect of over 55% in size
Target sequence (P10636 561-689 P618L limits assumed): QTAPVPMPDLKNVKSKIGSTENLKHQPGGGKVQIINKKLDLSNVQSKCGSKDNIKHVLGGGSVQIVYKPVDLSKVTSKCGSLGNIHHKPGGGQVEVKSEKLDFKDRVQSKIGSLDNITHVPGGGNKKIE
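Human K18 P301L fragment (15 uM unlabeled plus 0.24 uM Alexa 594-labeled) in 100 mM sodium acetate pH 7 with compound, aggregation induced by 20 uM heparin for 6 hr at 37 C. ThT (30 uM) added for 1 hr, then Alexa 594 FP read.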
Tau fluor cs = counter-screen for tau fibril formation inhibitors; Potency, µM (top dose mostly 57.7 µM), inactives show at the highest dose activity change, negative = decrease; AID 1463; tau K18 P301L Alexa594 fluorescence, heparin fibrillization; actives 0.93% (n = 280,000); further: potency means the concentration at half of the fitted maximal effect; nearly all actives have a fitted effect of over 55% in size
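Human K18 P301L tau (15 uM unlabeled plus 0.24 uM Alexa 594-labeled, final) in 100 mM sodium acetate pH 7 was mixed with compound and 20 uM heparin and incubated 6 hr at 37 C.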
Coupling enz = counter-screen for Giardia aldolase inhibitors: coupling enzyme system; AID 2472; activity change, negative = inhibition, % at 58.2 µM, hits read low; coupling enzyme system counterscreen, AmpLite Red fluorescence; actives 0.67% (n = 290,000); in the data active means activity change below about -30%
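Activity here indicates interference with the coupling reaction, not aldolase inhibition. Compounds at 57.5 uM final met coupling enzymes for 10 min at RT; substrate and AmpLite Red detection followed, with a 525/598 nm fluorescence read after 20 min.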
Tau ThT inhib = inhibitors of human tau fibril formation, thioflavin T binding; P10636; recombinant tau K18 P301L (four-repeat tau fragment), heparin-induced fibrillization, ThT fluorescence; Potency, µM (titrated, usually from 57.4 µM), for the others: at the top dose activity, negative = inhibition, usual class: inhibitors; actives 2.1% (n = 270,000); further: potency means the concentration at half of the fitted maximal effect; nearly all actives have a fitted effect of over 55% in size
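Heparin-induced fibrillization of the P301L-mutant K18 repeat-domain fragment of human tau was followed by ThT binding in quantitative high-throughput format.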
USP1 inh = blocks the human USP1/UAF1 deubiquitinase complex | O94782 | recombinant USP1/UAF1, Ub-Rhodamine cleavage fluorescence | Potency, µM (top dose mostly 57.1 µM), for inactives: at the top dose activity change, negative = inhibition, actives largely listed as inhibitors | actives 0.23% (n = 390,000); further: potency means the concentration at half of the fitted maximal effect; nearly all actives have a fitted effect of over 60% in size
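1 nM enzyme complex + cpd, 15 min RT; start with Ub-Rho 150nM final; kinetic fluorescence ex 480/em 540, 6 reads q60 s. Buffer 50mM HEPES pH 7.8, 0.5mM EDTA, 0.1 mg/ml BSA, 1mM TCEP, 0.01% Tween-20.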
The depositor's hits bear a star; ? = inconclusive; · = no result shown; ! = not confirmed by another sample; [ ] = another dose, or the depositor's remark. Unless noted, the call rests on the fitted dose curve; in most records, active means well fitted curve in the direction sought with a large enough effect; inconclusive means small, poorly fitted or top-dose-only effect, or another doubt; inactive means no such curve, though single readings can be large; an effect the other way counts as inactive or inconclusive. On the % scale 0 is the no-effect control and ±100 the full control effect.

SMILES | Tau FP inhib | Tau fluor cs | Coupling enz | Tau ThT inhib | USP1 inh
CCOC(=O)C1=C(C)NC(C)=C(C(=O)OCC)C1 | 4% | ? | 2 | 2% | 22µM*!
CN(C)c1ccc(-n2cc3c(=O)n(C)c(=O)n(C)c3c2)cc1 | 3% | -20% | -5 | 2.8µM* | -21%
CCc1ccccc1NC(=O)Cn1c(=O)n(-c2ccccc2)c(=O)c2oc3ccccc3c21 | -15% | 14% | · | 14% | -2%
COc1cc(/C=C\C(=O)N2CCC=CC2=O)cc(OC)c1OC | · | · | -1 | · | ·
Cc1oc2ccc(O)c(CN3CCOCC3)c2c1C(=O)c1ccc(Cl)cc1 | 4% | -3% | -40* | -6% | -4%
N#Cc1c(Nc2ccc(Cl)cc2)s[nH]c1=O | 20µM* | -20% | 8 | · | -12%
CCOC(=O)c1c(CN(C)C)n(C)c2c(O)c(N=NC(N)=O)c3ccc(Br)cc3c12 | · | · | -31* | · | 35µM*
N#Cc1c(N)sc(=S)c2c1CCCC2 | -3% | ? | -18 | 14µM* | -9%
CN1CCN(c2ncc3nc(CCc4ccccc4)c(=O)n(C)c3n2)CC1 | · | · | -4 | · | ·
COCCN(C(=O)/C=C/c1ccccc1)c1nnc(-c2cccnc2)s1 | 1% | -3% | 0 | -6% | -8%
COc1cc(/C=C2/C(=O)NN(c3ccc(Cl)c(Cl)c3)C2=O)cc([N+](=O)[O-])c1O | · | · | 8 | · | ?
COCCOC(=O)C1=C(C)NC2(O)c3ccccc3C(=O)C12O (stereo not drawn) | ? | -14% | -27 | 11µM* | -26%
O=C(Nc1ccc(-c2nc3ccccc3o2)cc1)c1ccc(N2CCOCC2)c([N+](=O)[O-])c1 | ? | ? | -2 | 2.8µM* | -11%
COc1cccc(/C=C2/SC(=S)N(CC(=O)Nc3nnc(C)s3)C2=O)c1 | ? | ? | -3 | 1.3µM* | -7%
COc1ccc(Cn2c(=O)c3cccnc3n(Cc3cccc(OC)c3)c2=O)cc1 | -8% | ? | · | -3% | -6%
Cc1[nH]n(-c2ccccc2)c(=O)c1/C=C1/C=c2ccccc2=N1 | 14% | -21% | -1 | 2.2µM* | -6%
CCCCn1c(SCC(=O)NCCOC)nc2ccc(N3CCOCC3)cc2c1=O | -5% | -17% | -37* | -15% | -16%
O=C(O)c1ccc(NCCc2ccc(Cl)cc2)c([N+](=O)[O-])c1 | -1% | -16% | 7 | 5.6µM* | -22%
Cc1cc(C)n(-c2nc(C)c(C)c(=O)n2CC(=O)Nc2ccc([N+](=O)[O-])cc2)n1 | ? | -26% | · | -23% | -7%
CCC1CN(C(=O)NCc2ccc(C)cc2)c2ccccc2O1 (stereo not drawn) | ? | 16µM*[quencher] | 0 | ? | -4%
CCOc1cc(CNc2ccc(S(N)(=O)=O)cc2)cc(Cl)c1OC | -12% | -14% | -1 | -2% | -9%
Cc1cc(NC(=O)CN2C(=O)NC3(CCCCCC3)C2=O)no1 | -2% | 1% | 7 | 0% | -10%
O=C(Nc1cccc(S(=O)(=O)N2CCCCC2)c1)c1ccc2ncsc2c1 | ? | 20µM*[quencher] | -3 | · | -9%
COc1ccc(-c2cnnc(N/N=C/c3ccc(O)cc3)n2)cc1 | 1% | ? | 3 | ? | -8%
Cc1ccccc1NC(=O)CSc1n[nH]c(-c2ccco2)n1 | -5% | -1% | 5 | -6% | -18%
SMILES | Tau FP inhib | Tau fluor cs | Coupling enz | Tau ThT inhib | USP1 inh
CCOc1ccc(CC(=O)Nc2c(C(=O)c3ccc(C)cc3)oc3ccccc23)cc1OCC | -7% | -18% | · | 4% | ?
O=c1c(N2CCCCC2)csc2ccc(F)cc12 | -3% | -5% | · | ? | -20%
CCOC(=O)C1(C)C=C(Nc2cccc(OC)c2)C(=O)N1c1ccccc1 (stereo not drawn) | 1% | -30% | -6 | ? | -16%
Cc1ccc(C)c(S(=O)(=O)Nc2ccc3scnc3c2)c1 | -3% | -5% | -45* | 6% | -19%
O=C(Cn1c(SCc2ccccc2F)nc2ccncc21)Nc1ccccc1C(F)(F)F | -8% | -10% | · | 0% | -20%
CC(=O)c1ccc(Nc2ccc3cc(S(=O)(=O)N4CCCC4)ccc3n2)cc1 | 22µM* | 11µM*[quencher] | · | 5% | -31%
CC/C=C\C/C=C\C/C=C\C/C=C\C/C=C\C/C=C\CCC(=O)O | ? | -1% | 0 | 16µM*! | ·
O=C(N/N=C/c1c[nH]c2ccccc12)C1CC1(c1ccccc1)c1ccccc1 (stereo not drawn) | -3% | 7.1µM*[quencher] | 0 | -11% | -10%
O=[N+]([O-])c1ccc(/C=C/C2=NN(c3ccccc3)C(c3ccco3)C2)o1 (stereo not drawn) | 1% | ? | -1 | 7.9µM* | -10%
COc1cccc(Nc2nnc(Cc3cccnc3)c3ccccc23)c1 | · | · | 0 | · | -6%
Cc1cc(N2CCN(C)CC2)nc2ccc(NC(=O)Nc3ccccc3Br)cc12 | ? | 13µM*[quencher] | · | 13µM* | ?
N#CC1=C(N)N(c2ccc(F)cc2)C2=C(C1c1ccc(O)cc1)S(=O)(=O)CC2 (stereo not drawn) | ? | ? | -26 | 16µM* | -25%
C=CCN1c2ccccc2[C@]23C[C@@H](C(=O)OC)N(S(=O)(=O)c4ccc(C(F)(F)F)cc4)C2=NC(C(=O)OC)=C(C(=O)OC)[C@H]13 | 5%[11.6 µM] | -10%[11.6 µM] | -1 | ? | ·
O=C(c1cc2ccccc2cc1O)N1CCN(c2ccc([N+](=O)[O-])cc2)CC1 | · | · | · | · | -13%
O=C(Nc1cc(Sc2nc3ccccc3s2)cc([N+](=O)[O-])c1)c1ccccc1F | ? | 13µM*[quencher] | -4 | -15% | -22%
CN1C(=O)/C(=C/c2ccccc2OCc2cccc(F)c2)N(C)C1=S | -4% | -20% | -37* | -16% | -17%
Cc1cc(N/N=C\c2ccccc2)nc(-c2ccccc2O)n1 | ? | ? | -4 | ? | -6%
NCCNCCN | · | · | -44* | · | ·
CC1=NC(=O)C(N=Nc2ccccc2C(=O)O)N1c1ccccc1 (stereo not drawn) | 11% | -1% | 2 | 5µM* | ?
CC(C)OP(=O)(OC(C)C)C(Nc1ccc([N+](=O)[O-])cc1)c1cccc([N+](=O)[O-])c1 (stereo not drawn) | 1% | -21% | -2 | -14% | -14%
O=C(NC1CCCCC1)c1ccc2c(c1)N(Cc1ccc(F)cc1)C(=O)c1ccccc1S2(=O)=O | -15% | ? | · | ? | -18%
O=C(/C=C1\C(=O)Nc2ccccc21)/C=C1\C(=O)Nc2ccccc21 | ? | -25% | -9 | 28µM* | -24%
CCC1CCc2sc(C(=O)NC3CCN(Cc4ccccc4)CC3)cc2C1 (stereo not drawn) | · | · | · | · | -14%
NNc1nc2c(Cl)ccc(Cl)c2s1 | ? | 10µM*[quencher] | 1 | 11µM* | -2%
COc1cc(-c2nc3ccccn3c2/N=C/c2cc(OC)c(O)cc2Cl)ccc1O | ? | ? | -11 | 14µM* | -19%
